Test in all cases: NCI-60 one-dose screen, 48 h (100 = growth as untreated, 0 = no growth, -100 = all killed)
One assay deals with NCI-H23 lung. Particulars: 10 µM unless noted.
A further assay relates to NCI-H226 lung. As to conditions: 10 µM unless noted.
A further assay deals with NCI-H322M lung. As to conditions: 10 µM unless noted.
Another assay concerns HOP-62 NSCLC. Particulars: 10 µM unless noted.
In another assay the test system is NCI-H460 lung. Particulars: 10 µM unless noted.
For the next assay, the system named is HOP-92 NSCLC. As to conditions: 10 µM unless noted.
For the next assay, the system named is NCI-H522 lung. Particulars: 10 µM unless noted.
A further assay has as its system A549/ATCC NSCLC. As to conditions: 10 µM unless noted.
A further assay deals with 786-0 renal. As to conditions: 10 µM unless noted.
Another assay relates to COLO 205 colon. Particulars: 10 µM unless noted.
For another assay, the system named is DU-145 prostate. Particulars: 10 µM unless noted.
The next assay relates to K-562 leukemia. As to conditions: 10 µM unless noted.
The next assay has as its system MALME-3M melanoma. Particulars: 10 µM unless noted.
For a further assay, the system named is MDA-MB-231 breast. Particulars: 10 µM unless noted.
Another assay deals with RXF 393 renal. As to conditions: 10 µM unless noted.
Another assay deals with SF-268 CNS. Particulars: 10 µM unless noted.
For a further assay, the system named is SF-295 CNS. Particulars: 10 µM unless noted.
A further assay relates to SF-539 CNS. Particulars: 10 µM unless noted.
A further assay relates to UACC-257 melanoma. Particulars: 10 µM.

Structures are written as SMILES. About 83,000 compounds went through this panel and 20% of them were active in at least one assay; those are over-represented in the sample as a whole.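 Activity criterion: percent growth below 10, measured after cells in 96-well plates were exposed to a single compound concentration for 48 hours.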 Unmarked numbers belong to inactive results. Calls of active or inactive are those of the source.

As for `O=c1oc2ccc(-c3ccc(F)cc3F)cc2c(=O)n1-c1ccc(F)c(F)c1`, the growth is 2.21% (active) with NCI-H23 lung; 6.65% (active) with NCI-H226 lung; 6.5% (active) in the assay on NCI-H322M lung; 17.6% in the assay with HOP-62 NSCLC; 2.7% (active) in the assay with NCI-H460 lung; -21.4% (active) with HOP-92 NSCLC. Besides, the growth was -2.51% (active) with NCI-H522 lung; 7.96% (active) in the assay on A549/ATCC NSCLC; 10.2% with 786-0 renal; 83.2% in the assay on COLO 205 colon; 17.5% in the assay with DU-145 prostate; 10.8% in the assay on K-562 leukemia. Moreover, the growth was -14.6% (active) with MALME-3M melanoma; 7.85% (active) in the assay with MDA-MB-231 breast; -28.4% (active) in the assay with RXF 393 renal; 13.7% in the assay with SF-268 CNS; -12.6% (active) in the assay on SF-295 CNS; 11.9% with SF-539 CNS. Moreover, in the assay on UACC-257 melanoma, the growth was -14.9% (active).

Consider `CS(=O)(=O)c1ccc(-c2nn(-c3ccccc3)cc2/C=C/C(=O)c2ccc(Br)cc2)cc1`, for which the growth in the assay on NCI-H23 lung was 100%; with NCI-H226 lung, 101%; with NCI-H322M lung, 95.4%; with HOP-62 NSCLC, 105%; in the assay with NCI-H460 lung, 93.9%; in the assay on HOP-92 NSCLC, 114%. Besides, the growth in the assay on NCI-H522 lung is 82.6%; in the assay on A549/ATCC NSCLC it was 96.5%; in the assay with 786-0 renal, 91.5%; in the assay on COLO 205 colon, 113%; in the assay with DU-145 prostate, 100%; in the assay with K-562 leukemia it was 47.3%. Besides, the growth in the assay with MALME-3M melanoma was 71.3%; with MDA-MB-231 breast it was 88.3%; in the assay with RXF 393 renal it was 93.7%; in the assay on SF-268 CNS it was 99.4%; with SF-295 CNS it was 104%; in the assay on SF-539 CNS it was 102%. In addition, the growth in the assay with UACC-257 melanoma is 96.3%.

In the case of `C#CCOc1ccccc1C(Nc1ccccc1)c1nnnn1C1CCCCC1` (configuration not stated), the growth in the assay on NCI-H23 lung is 103%; with NCI-H226 lung, 107%; in the assay with NCI-H322M lung, 92.5%; in the assay with HOP-62 NSCLC, 103%; in the assay on NCI-H460 lung it was 103%; with HOP-92 NSCLC it was 103%. The growth in the assay on NCI-H522 lung is 80.1%; with A549/ATCC NSCLC, 96%; in the assay on 786-0 renal, 88.3%; in the assay on COLO 205 colon, 112%; with DU-145 prostate, 105%; in the assay on K-562 leukemia it was 77.5%. In addition, the growth was 100% with MALME-3M melanoma; 96.1% in the assay with MDA-MB-231 breast; 113% in the assay with RXF 393 renal; 93.7% with SF-268 CNS; 88.5% with SF-295 CNS; 101% in the assay on SF-539 CNS. The growth in the assay with UACC-257 melanoma is 101%.

Turning to `NC(=O)c1c(NC(=O)c2cccc(C(F)(F)F)c2F)sc2c1CCC(=O)C2`, the growth in the assay with NCI-H23 lung is 4.57% (active); in the assay on NCI-H226 lung, 24.8%; in the assay on NCI-H322M lung it was 98.6%; in the assay on HOP-62 NSCLC, 58.4%; with NCI-H460 lung, 10.9%; in the assay with HOP-92 NSCLC, 13.8%. The growth in the assay on NCI-H522 lung is -11.4% (active); with A549/ATCC NSCLC, 64.8%; in the assay on 786-0 renal it was 30.2%; with COLO 205 colon, -9.67% (active); in the assay with DU-145 prostate it was 89.1%; with K-562 leukemia it was 13.4%. Besides, the growth with MALME-3M melanoma is 19.4%; in the assay with MDA-MB-231 breast it was 12.9%; with RXF 393 renal it was -5.49% (active); in the assay with SF-268 CNS, 21.6%; with SF-295 CNS, 40%; in the assay with SF-539 CNS, 0.149% (active). Also, in the assay with UACC-257 melanoma, the growth was 12.9%.

Turning to `CCN(CC)c1ccc2cc(C(=O)NCCOCCOCCOCCn3cc(CCC(=O)Nc4ccc(C(=O)c5ccc(NC(=O)OC(C)(C)C)cc5)cc4)nn3)c(=O)oc2c1`, the growth with NCI-H23 lung was 61.7%; in the assay with NCI-H226 lung, 20.3%; in the assay on NCI-H322M lung, 74.5%; in the assay with HOP-62 NSCLC it was 53.5%; with NCI-H460 lung it was 78.9%; in the assay on HOP-92 NSCLC, 85.7%. The growth with NCI-H522 lung was 28.4%; with A549/ATCC NSCLC it was 73.1%; in the assay with 786-0 renal, 73.2%; in the assay on COLO 205 colon it was 38.2%; in the assay with DU-145 prostate, 61.8%; in the assay with K-562 leukemia, 38.3%. The growth in the assay on MALME-3M melanoma was 83.9%; in the assay on MDA-MB-231 breast it was 53.7%; in the assay on RXF 393 renal, 69.8%; in the assay on SF-268 CNS, 65%; in the assay with SF-295 CNS it was 43.3%; with SF-539 CNS, 79.5%. The growth in the assay on UACC-257 melanoma is 63.1%.

As for `N=c1c2cc(-c3ccccc3)oc2ncn1/N=C/c1ccccc1`, the growth with NCI-H23 lung is 98.1%; with NCI-H226 lung, 98.9%; in the assay on NCI-H322M lung, 94.5%; in the assay on HOP-62 NSCLC, 87.4%; in the assay on NCI-H460 lung, 57.6%; in the assay on HOP-92 NSCLC, 92%. The growth is 42.1% in the assay with NCI-H522 lung; 71.2% in the assay with A549/ATCC NSCLC; 78.6% with 786-0 renal; 88.1% with COLO 205 colon; 96.7% in the assay on DU-145 prostate; 27.6% with K-562 leukemia. Moreover, the growth is 48.9% in the assay on MALME-3M melanoma; 95.1% in the assay with MDA-MB-231 breast; 49.4% with RXF 393 renal; 89% in the assay on SF-268 CNS; 84.3% with SF-295 CNS; 85.8% in the assay on SF-539 CNS. In addition, the growth with UACC-257 melanoma was 85.6%.

For `O=C(c1cccc(F)c1)n1ccc2cc(NC(=S)Nc3cccnc3)ccc21`, the growth was 100% in the assay on NCI-H23 lung; 112% with NCI-H226 lung; 99% in the assay with NCI-H322M lung; 106% in the assay with HOP-62 NSCLC; 98.6% in the assay with NCI-H460 lung; 123% in the assay with HOP-92 NSCLC. For the same compound, the growth with NCI-H522 lung is 87.1%; with A549/ATCC NSCLC, 98.7%; in the assay on 786-0 renal it was 80.5%; in the assay with COLO 205 colon, 115%; with DU-145 prostate, 102%; in the assay on K-562 leukemia, 96%. For the same compound, the growth was 92.7% in the assay with MALME-3M melanoma; 106% with MDA-MB-231 breast; 108% in the assay with RXF 393 renal; 95.7% in the assay on SF-268 CNS; 97.3% in the assay with SF-295 CNS; 99.8% in the assay on SF-539 CNS. In the assay on UACC-257 melanoma, the growth is 97.4%.

For the compound `COc1ccc(/C=N/Nc2nc(N/N=C/c3ccc(OC)cc3O)nc(N3CCOCC3)n2)c(O)c1`, the growth is 86.3% with NCI-H23 lung; 69.4% in the assay on NCI-H226 lung; 59.7% in the assay with NCI-H322M lung; 64.8% in the assay on HOP-62 NSCLC; 23.5% in the assay on NCI-H460 lung; 88.6% in the assay on HOP-92 NSCLC. In addition, the growth is 80.9% with NCI-H522 lung; 53% in the assay with A549/ATCC NSCLC; 14.7% in the assay with 786-0 renal; 63.5% in the assay with COLO 205 colon; 57.8% with DU-145 prostate; 28% with K-562 leukemia. Moreover, the growth in the assay with MALME-3M melanoma is 67.6%; in the assay with MDA-MB-231 breast, 70.3%; in the assay on RXF 393 renal, -16.2% (active); in the assay on SF-268 CNS it was 53.8%; in the assay on SF-295 CNS, 31.3%; in the assay on SF-539 CNS, 47.3%. The growth with UACC-257 melanoma is 55.8%.

Values taken from PubChem BioAssay (NCI).
